We go through 40 compounds from PubChem BioAssay AID2733 (National Center for Advancing Translational Sciences (NCATS), 2010).

Inconclusive results are not listed. A number with no mark means an inactive call. Active and inactive are the calls of the source. Calls follow the shape of the dose curve; as a rule, active = well fitted inhibition curve with a large enough effect; inconclusive = small, poorly fitted or top-dose-only effect; inactive = flat fitted curve, though single readings scatter.

A short description of the test: High Content Assay for Compounds that inhibit the Assembly of the Perinucleolar Compartment: PC3M Cytotoxicity. Particulars: PC3M cells, ATPLite luminescence viability, 24 h; series mostly up to 46.1 µM; activity change, negative = cytotoxicity: at the top concentration. An excerpt:
High Content Assay for Compounds that inhibit the Assembly of the Perinucleolar Compartment
NIH Chemical Genomics Center [NCGC]
NIH Molecular Libraries Probe Centers Network [MLPCN]
Assay Submitter (PI): Sui Huang, Northwestern University, Feinberg School of Medicine, Cell and Molecular Biology, Chicago, Illinois.
The perinucleolar compartment (PNC) is a non-membrane-bound nuclear subdomain that is associated with but structurally distinct from the nucleolus. The PNC is a heritable trait, in which the number of PNCs per cell in daughter cells often mimics that of their mother cells. The PNC is heterogeneous in shape, is stable through interphase, disassembles during mitosis, and reassembles in early G1. The PNC is concentrated with newly synthesized RNA polymerase III (pol III) RNAs (MRP RNA, RNAse P H1 RNA, hY RNAs[hY1, 2, 5], Alu RNA, and SRP [7SL] RNA) and RNA binding proteins (nucleolin, PTB, CUG-BP, KSRP, Raver1, Raver2, and Rod).
Extensive in vitro studies have shown that the PNC is unique to tumor cells and preferentially forms in tumor cells derived from solid tissues. Examination of cancer cell lines from various origins and malignant capacities has shown that PNC prevalence correlates with the malignancy of tumors and has the potential to be developed as a pan-cancer prognostic marker.
Although the PNC is associated with a DNA locus and a handful of components have been identified, much remains to be investigated regarding the structure and function of the PNC and its mechanistic link to cancer. We have previously shown that PNC prevalence reduction is a valid strategy to identify compounds that can be used to study the structure and function of the PNC. It is necessary, however, to create a screening platform that is able to test a large number of compounds in an automated fashion. Here we report the development and robustness of an automated whole-cell phenotypic image-based screening assay that is capable of identifying such compounds.
We conducted a followup assay to measure the effect of the lead candidates on cell health by measuring ATP levels (ATPLite). The highly metastatic PC3M-GFP reporter cell line was used in this study.
1. Cells at a density of 75-90% confluency in T175 flasks were harvested using 7 ml TrypLE Express cell dissociation reagent. After dissociation (5 minutes room temperature incubation) 10 ml of complete media was added to the TrypLE/cell suspension. The liquid was transferred to a 50 ml Conical tube and cells were pelleted at 1000 RPM for 5 min. Supernatant was removed and cells were resuspended to a final density of 150-200 cells/ul in complete media.
2. Cells were plated in 5 ul volume (2000 cells/well) into 1536 well White solid bottom plates and allowed to recover and adhere at 37 C in a humidified 5% CO2 incubator for 4 hours.
3. After 4 hour incubation, compound libraries (23 nl of 12.5 uM in columns 5-48) were transferred to the plates in duplicate using a 1536 well pintool. Camptothecin positive control (59 uM final) was added to column 2 and 1:3 dilutions of camptothecin was added to column 3. DMSO negative controls were present in columns 1 and 4.
4. After a 24 hour incubation in the 37 C incubator, all wells were treated with 3 ul of ATPLite reagent using a multidrop combi dispenser (ThermoFisher). Bubbles that formed during dispensing were removed by spinning the plates for 1 minutre at 1500 RPM on a table top centrifuge.
5. Luminescencent signal was detected on a Viewlux CCD based imager (PerkinElmer) with a clear filter and a 30 second integration time.
The PC3M cell line stably expressing the PTB-GFP was provided by Sui Huang of Northwestern University. The media and cell culture reagents were purchased from Invitrogen (Carlsbad, CA), ATPLite came from PerkinElmer.
As to `N=c1c2c(-c3ccccc3)c(-c3ccccc3)n(Cc3ccccc3)c2ncn1CCCO`, the “activity change, negative = cytotoxicity” value is -10.9%. Still for that read-out and setting: the same measure for `CC(=O)Nc1cccc(Oc2ncnc3scc(-c4ccc(C)cc4)c23)c1`: -9.47%; for `O=C(Nc1cccnc1)c1cccs1`: 13.2%. As to `CC(=O)c1ccc(-n2c(SCC(=O)c3c[nH]c4ccccc34)nc3ccccc3c2=O)cc1`, the “activity change, negative = cytotoxicity” value is -0.271%. Still for that read-out and setting: the same measure for `CN(C)c1ccc(N=Nc2ccccc2C(=O)OCC(=O)NC2CCCC2)cc1`: -11.2%.

In the case of `Cc1ccc(-n2cc(-c3ccccc3)c3c(NN4CCOCC4)ncnc32)cc1`, the “activity change, negative = cytotoxicity” value was -0.717%. On the same count and under the same terms, the same measure for `COc1ccc(CN2CCC(C(=O)NCCc3ccc(OC)c(OC)c3)CC2)c(OC)c1`: -5.79%. Turning to `Cc1c(C#N)c(N)nc2c3c(sc12)NC(=O)CC3c1ccc(F)cc1` (stereo not given), the “activity change, negative = cytotoxicity” value is -15.1%. As to `CCOC(=O)Cn1c(-c2nonc2NC(=O)c2ccccc2F)nc2ccccc21`, the Potency is 4.47 µM (active). Turning to `Cc1ccc(NC2=C/C(=N/S(=O)(=O)c3cccs3)c3ccccc3C2=O)cc1`, the Potency was 14.1 µM (active). `Cc1ccc(NC(=S)NCCc2ccc(S(N)(=O)=O)cc2)cc1C`: the “activity change, negative = cytotoxicity” value was 14.6%. With `O=C1C(Nc2ccccc2)=C/C(=N/S(=O)(=O)c2cccs2)c2ccccc21`, the Potency is 15.8 µM (active). For the compound `COc1cccc(CNc2cccc3cccnc23)c1O`, the “activity change, negative = cytotoxicity” value was -0.123%. Consider `CCOC(=O)CSc1nc2c(sc3ccc([N+](=O)[O-])cc32)c(=O)n1Cc1ccco1`, for which the “activity change, negative = cytotoxicity” value is 8.39%.

For the compound `C=CCNC(=S)N/N=C(\C)c1ccccn1`, the Potency was 6.31 µM (active). Regarding `CC12CCC(C(=O)NC(c3ccccc3)c3ccccc3)(OC1=O)C2(C)C` (stereo not given), the “activity change, negative = cytotoxicity” value was -16.5%.

As to `COc1ccccc1NC1=C(N2CCCCC2)C(=O)c2ccccc2C1=O`, the Potency is 7.94 µM (active). As for `CNC1=C(N(C(C)=O)c2ccc(Br)cc2)C(=O)c2ccccc2C1=O`, the Potency is 8.91 µM (active).

Consider `O=C(N/N=C/c1cc2c3c(c1O)CCCN3CCC2)c1ccccc1O`, for which the Potency is 3.16 µM (active). On to `Cc1cccc(C)c1Nc1c(-c2ccc(N3CCOCC3)cc2)nc2ncccn12`, for which the “activity change, negative = cytotoxicity” value was -2.92%.

`O=C(Nc1ccc(NC(=O)C2CC2)cn1)c1ccccc1Cl`: the Potency is 28.2 µM (active). As to `COc1cc(/C=N/NC(=O)c2ccc(CSc3nc4ccccc4[nH]3)cc2)cc(OC)c1OC`, the “activity change, negative = cytotoxicity” value was -25%. In the case of `Cc1c(NC(=O)COC(=O)c2cc(-c3ccc(-c4ccccc4)cc3)nc3ccccc23)c(=O)n(-c2ccccc2)n1C`, the Potency was 5.01 µM (active).

As for `C/C(N)=C(/C#N)C(=O)COC(=O)c1cc(C)n(-c2ccc(F)cc2)c1C`, the Potency was 12.6 µM (active). Still for that read-out and setting: the same measure for `C=CCN=c1scc(-c2ccccc2)n1/N=C/c1ccccn1`: 14.1 µM (active). With `CN1c2ccccc2C(C)(C)C12CC(c1ccc(Cl)c(S(=O)(=O)N3CCCC3)c1)=NO2` (stereo not given), the Potency is 3.98 µM (active). For the compound `O=C(N/N=C/c1ccccc1O)c1cccc(C(F)(F)F)c1`, the Potency is 10 µM (active). For `Cc1cccc(NC2=C/C(=N/S(=O)(=O)c3cccs3)c3ccccc3C2=O)c1`, the Potency is 15.8 µM (active). Consider `Nc1ccc2c(c1)C(=O)C(=O)c1ccccc1-2`, for which the Potency is 22.4 µM (active). Regarding `COC(=O)C1=C(C)N(c2ccc(Br)cc2)C(=O)/C1=C\c1ccco1`, the “activity change, negative = cytotoxicity” value is -9.56%.

For the compound `Cc1ccc(Cl)cc1N(CC(=O)N1CCCCCC1)S(C)(=O)=O`, the “activity change, negative = cytotoxicity” value was -19%.

For `Cc1cc[n+](C2=C([O-])c3ccccc3C(=O)/C2=N\S(=O)(=O)c2cccs2)cc1C`, the Potency was 25.1 µM (active). Consider `Cc1cc(C(=O)Cn2nnc3ccccc3c2=O)c(C)n1-c1ccccc1F`, for which the Potency is 7.94 µM (active). Same read-out and setting: the same measure for `Cc1cc(C)c(S(=O)(=O)/N=C2/C=C(Sc3ncn[nH]3)C(=O)c3ccccc32)cc1C`: 14.1 µM (active).

In the case of `CCN(CC)c1ccc(N=Cc2ccccc2[N+](=O)[O-])cc1`, the “activity change, negative = cytotoxicity” value was 11.6%. On to `CSc1nc(-c2ccc(C)cc2)nc(C(Cl)Cl)n1`, for which the Potency is 31.6 µM (active).

Turning to `Cc1ccccc1C(=O)NNC(=S)Nc1cccc(C(F)(F)F)c1`, the “activity change, negative = cytotoxicity” value was -7.03%. Consider `O=c1[nH]cnc2c1C(c1ccccc1[N+](=O)[O-])c1c(nc[nH]c1=O)O2`, for which the “activity change, negative = cytotoxicity” value is 7.92%.

As to `O=C(COC(=O)Cc1ccsc1)NCC1CCCCC1`, the “activity change, negative = cytotoxicity” value is 1.89%. For the compound `O=C(N/N=C/c1cc(Cl)ccc1O)C(=O)Nc1ccccc1OC(F)(F)C(F)F`, the Potency is 14.1 µM (active).
